Test results reported in the supplement of paper PMC8728848.
Shown is part of a subset that was picked to be rich in the strongest signals.

Key:
Assay in all cases: glycan array binding signal (z-score within array); higher = stronger binding
Conditions in all cases: glycan notation: IUPAC condensed, linker removed
[1] = target: Fuc(a1-2)Gal(b1-4)Fuc(a1-3)]GlcNAc(b1-2)Man(a1-3)[Fuc(a1-2)Gal(b1-4)[Fuc(a1-3)]GlcNAc(b1-2)Man(a1-6)]Man(b1-4)GlcNAc(b1-4)GlcNAc
In short: (§1)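 From the Consortium for Functional Glycomics database, 3228 arrays were curated, keeping only those whose protein sequence was available. Binding is given as a within-array Z-score averaged across arrays sharing a protein sequence and across linkers. Negative Z-scores can be read as non-binding.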

[2] = target: Fuc(a1-2)Gal(b1-4)GlcNAc(b1-2)Man(a1-3)[Fuc(a1-2)Gal(b1-4)GlcNAc(b1-2)Man(a1-6)]Man(b1-4)GlcNAc(b1-4)[Fuc(a1-6)]GlcNAc
In short: as §1

[3] = target: Fuc(a1-2)Gal(b1-4)GlcNAc(b1-2)[Fuc(a1-2)Gal(b1-4)GlcNAc(b1-4)]Man(a1-3)[Fuc(a1-2)Gal(b1-4)GlcNAc(b1-2)Man(a1-6)]Man(b1-4)GlcNAc(b1-4)GlcNAc
In short: as §1

[4] = target: Fuc(a1-2)[Gal(a1-3)]Gal(b1-3)GlcNAc(b1-2)Man(a1-3)[Fuc(a1-2)[Gal(a1-3)]Gal(b1-3)GlcNAc(b1-2)Man(a1-6)]Man(b1-4)GlcNAc(b1-4)[Fuc(a1-6)]GlcNAc
In short: as §1

[5] = target: Fuc(a1-2)[Gal(a1-4)]Gal(b1-4)GlcNAc
In short: as §1

[6] = target: Fuc(a1-3)[Gal(b1-4)]Glc6S
In short: as §1

[7] = target: Fuc(a1-3)[Gal(b1-4)]GlcNAc6S
In short: as §1

[8] = target: Fuc(a1-3)[GalNAc(b1-4)]GlcNAc6S
In short: as §1

[9] = target: Gal(a1-3)Gal(b1-3)GlcNAc
In short: as §1

[10] = target: Gal(a1-3)GalNAc
In short: as §1

[11] = target: Gal(b1-3)GalNAc(b1-3)Gal(a1-4)Gal(b1-4)Glc
In short: as §1

[12] = target: Gal(b1-3)GlcNAc(b1-6)Gal(b1-4)GlcNAc
In short: as §1

[13] = target: Gal(b1-3)[Neu5Ac(a2-6)]GalNAc
In short: as §1

[14] = target: Gal(b1-4)GlcNAc(b1-2)[Gal(b1-4)GlcNAc(b1-6)]Man(a1-6)[Gal(b1-4)GlcNAc(b1-2)Man(a1-3)]Man(b1-4)GlcNAc(b1-4)[Fuc(a1-6)]GlcNAc
In short: as §1

[15] = target: Gal(b1-4)GlcNAc(b1-3)Gal(b1-4)GlcNAc(b1-3)[Gal(b1-4)GlcNAc(b1-3)Gal(b1-4)GlcNAc(b1-6)]GalNAc
In short: as §1

[16] = target: Gal(b1-4)GlcNAc(b1-3)[GlcNAc(b1-6)]Gal(b1-4)GlcNAc
In short: as §1

[17] = target: GalNAc(a1-3)GalNAc(b1-3)Gal(a1-4)Gal(b1-4)Glc
In short: as §1

[18] = target: GalNAc(b1-3)Gal(a1-6)Gal(b1-4)Glc
In short: as §1

[19] = target: GalNAc(b1-4)GlcNAc(b1-2)Man
In short: as §1

[20] = target: GalNAc(b1-4)GlcNAc(b1-2)Man(a1-3)[GalNAc(b1-4)GlcNAc(b1-2)Man(a1-6)]Man(b1-4)GlcNAc(b1-4)GlcNAc
In short: as §1

[21] = target: GalNAc3S(b1-4)GlcNAc
In short: as §1

[22] = target: GlcNAc(a1-3)Gal(b1-4)GlcNAc
In short: as §1

[23] = target: GlcNAc(a1-4)Gal(b1-4)GlcNAc(b1-3)Gal(b1-4)Glc
In short: as §1

[24] = target: GlcNAc(b1-2)Man(a1-3)[GlcNAc(b1-2)Man(a1-6)]Man(b1-4)GlcNAc(b1-4)GlcNAc
In short: as §1

[25] = target: GlcNAc(b1-2)Man(a1-3)[GlcNAc(b1-4)][GlcNAc(b1-2)Man(a1-6)]Man(b1-4)GlcNAc(b1-4)GlcNAc
In short: as §1

B1: AFCNVH (Aspergillus fumigatus) (protein)
chain: MSLRGFHTTCDTIVLKDKHILSSRCKRPDGTYSFSEIDLNDCLGNNNGKFVWGGESFVDSASQVNLALEGGEGRPMLHAQLNDWHGSVQSASVNLGECIQNEAGGLEYMHC
Q: How did the “glycan array binding signal (z-score)” value [1] turn out when B1 was run?
A: -0.233

Q: What about the “glycan array binding signal (z-score)” value [2] of the same binder?
A: -0.175

Q: And the “glycan array binding signal (z-score)” value [3]?
A: -0.277

Q: What about the “glycan array binding signal (z-score)” value [4] of the same binder?
A: -0.326

Q: And the “glycan array binding signal (z-score)” value [5]?
A: 0.231

Q: And the “glycan array binding signal (z-score)” value [6]?
A: -0.331

Q: What about the “glycan array binding signal (z-score)” value [7] of the same binder?
A: -0.372

Q: What about the “glycan array binding signal (z-score)” value [8] of the same binder?
A: 0.612

Q: What about the “glycan array binding signal (z-score)” value [9] of the same binder?
A: -0.453

Q: And the “glycan array binding signal (z-score)” value [10]?
A: -0.37

Q: What about the “glycan array binding signal (z-score)” value [11] of the same binder?
A: -0.212

Q: What about the “glycan array binding signal (z-score)” value [12] of the same binder?
A: -0.391

Q: And the “glycan array binding signal (z-score)” value [13]?
A: -0.504

Q: And the “glycan array binding signal (z-score)” value [14]?
A: -0.378

Q: What about the “glycan array binding signal (z-score)” value [15] of the same binder?
A: -0.168

Q: And the “glycan array binding signal (z-score)” value [16]?
A: 4.53

Q: And the “glycan array binding signal (z-score)” value [17]?
A: -0.347

Q: And the “glycan array binding signal (z-score)” value [18]?
A: -0.462

Q: And the “glycan array binding signal (z-score)” value [19]?
A: 4.18

Q: And the “glycan array binding signal (z-score)” value [20]?
A: 4.08

Q: What about the “glycan array binding signal (z-score)” value [21] of the same binder?
A: 1.43

Q: And the “glycan array binding signal (z-score)” value [22]?
A: 4.61

Q: What about the “glycan array binding signal (z-score)” value [23] of the same binder?
A: 3.99

Q: And the “glycan array binding signal (z-score)” value [24]?
A: -0.164

Q: And the “glycan array binding signal (z-score)” value [25]?
A: 4.58
